Laboratory results: PubChem BioAssay (NCATS)
Results filed as inconclusive are left out. Calls of active or inactive are those of the source. Calls come from the whole dose curve; as a rule, active = well fitted curve in the direction sought with a large enough effect; inconclusive = small, poorly fitted or top-dose-only effect, or another doubt; inactive = no such curve, though single readings can be large; an effect the other way counts as inactive or inconclusive.

Columns and labels:
Es-2 = assay: Primary qHTS to identify gynecologic anti-cancer compounds using libraries of approved drugs and bioactive compounds (AID 1345084); conditions: Gynecologic cancer cell panel viability, ATPlite luminescence, 48 h; series mostly up to 57.5 µM; note: nearly all actives have a fitted effect of over 55% in size
Summary of the method: (§1)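 Luminescence from the ATPlite ATP-monitoring reagent indicates viable cell number; lower signal means cytotoxicity. Cells received compound 16 h after seeding and were exposed for 48 h across five concentrations.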

HeLa = assay: as above; conditions: Gynecologic cancer cell panel viability, ATPlite luminescence, 48 h; series mostly up to 57.5 µM
Summary of the method: as §1

Hek293T = assay: as above; conditions: Gynecologic cancer cell panel viability, ATPlite luminescence, 48 h, control line for the selectivity index; series mostly up to 57.5 µM
Summary of the method: as §1

JEG-3 = assay: as above; conditions: Gynecologic cancer cell panel viability, ATPlite luminescence, 48 h; series mostly up to 57.5 µM
Summary of the method: as §1

PA-1 = assay: as above; conditions: Gynecologic cancer cell panel viability, ATPlite luminescence, 48 h; series mostly up to 57.5 µM
Summary of the method: as §1

Tov112D = assay: as above; conditions: Gynecologic cancer cell panel viability, ATPlite luminescence, 48 h; series mostly up to 57.5 µM
Summary of the method: as §1

OV90 = assay: as above; conditions: Gynecologic cancer cell panel viability, ATPlite luminescence, 48 h; series mostly up to 57.5 µM
Summary of the method: as §1

Tov-21-G = assay: as above; conditions: Gynecologic cancer cell panel viability, ATPlite luminescence, 48 h; series mostly up to 57.5 µM
Summary of the method: as §1

[1] = qHTS assay to identify inhibitors of the type 1 interferon - major histocompatibility complex class I in skeletal muscle: Counter screen cell viability and HiBit confirmation (AID 1347412); conditions: iHSKM muscle cells + IFN-b, HiBiT or CellTiter-Glo, 24 h; note: nearly all actives have a fitted effect of over 60% in size
Summary of the method: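 HLA-B*08:01–HiBiT knock-in immortalized human myoblasts (C25cl48) stimulated with 4.0 ng/ml human IFN-beta and dosed with compound in a 12-point 1:3 titration (top final 46 uM). After 24 hrs at 37 C, HiBiT lytic luminescence or CellTiter Glo ATP read out.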

CASKI = assay: Primary qHTS to identify gynecologic anti-cancer compounds using libraries of approved drugs and bioactive compounds (AID 1345084); conditions: Gynecologic cancer cell panel viability, ATPlite luminescence, 48 h; series mostly up to 57.5 µM; note: nearly all actives have a fitted effect of over 55% in size
Summary of the method: as §1

SKOV3 = assay: as above; conditions: Gynecologic cancer cell panel viability, ATPlite luminescence, 48 h; series mostly up to 57.5 µM
Summary of the method: as §1
% is set by controls: 0 for no effect and ±100 for the full control effect; potency is the fitted concentration of half-maximal effect.

COc1cc2nc(-c3ccc(N4CCN(C)CC4)cc3)nc(NCCN3CCOCC3)c2cc1OC
inactive: Potency (Es-2) | Potency (HeLa) | Potency (Hek293T) | Potency (JEG-3) | Potency (Tov112D)
active: Potency (PA-1) 15.8 µM

COCCOc1nc(-c2ccc(Cl)c(Cl)c2)n(-c2ccc(NC(=O)CCl)cc2)n1
active: Potency (Es-2) 11.2 µM | Potency (Tov-21-G) 5.62 µM | Potency ([1]; HiBiT) 3.52 µM | Potency ([1]; Viability) 7.87 µM
inactive: Potency (HeLa) | Potency (OV90)

CC(C)n1nc(-c2ccc3oc(N)nc3c2)c2c(N)ncnc21
active: Potency (CASKI) 2.24 µM | Potency (HeLa) 12.6 µM | Potency (Hek293T) 0.316 µM | Potency (OV90) 0.316 µM | Potency (Tov-21-G) 0.316 µM | Potency ([1]; HiBiT) 0.0991 µM

CN[C@@H](C)C(=O)N[C@H]1CN(C(=O)CC(C)C)CC[C@H]2CC[C@@H](C(=O)NC(c3ccccc3)c3ccccc3)N2C1=O
active: Potency (SKOV3) 7.94 µM | Potency (Tov-21-G) 5.62 µM
inactive: Potency (Es-2) | Potency (Hek293T) | Potency (JEG-3) | Potency (OV90)

NC(=O)c1cnc(-c2ccc(C3(N)CCC3)cc2)c(-c2ccccc2)c1
active: Potency (SKOV3) 28.2 µM
inactive: Potency (Es-2) | Potency (HeLa) | Potency (Hek293T) | Potency (JEG-3) | Potency (Tov112D)

CCOc1ccc(Nc2nc(-c3c(C)nc4ccccn34)cs2)cc1
active: Potency (Es-2) 0.316 µM | Potency (HeLa) 0.178 µM | Potency (OV90) 1.41 µM | Potency (Tov-21-G) 0.316 µM | Potency (Tov112D) 0.158 µM

CC(C)(C)NC(=O)Nc1cccc(Nc2ncc(F)c(NC(C)(C)CO)n2)c1
inactive: Potency (CASKI) | Potency (Es-2) | Potency (Hek293T) | Potency (JEG-3) | Potency (OV90) | Potency (PA-1) | Potency (SKOV3) | Potency (Tov-21-G) | Potency (Tov112D)

C=C1C(=O)[C@@]23C(CC[C@@H]1[C@H]2O)[C@@]12CO[C@]3(O)[C@@H](O)[C@@H]1C(C)(C)CC[C@@H]2O (some centres not stated)
active: Potency (Hek293T) 28.2 µM | Potency ([1]; HiBiT) 8.83 µM | Potency ([1]; Viability) 35.2 µM
inactive: Potency (HeLa) | Potency (OV90) | Potency (Tov112D)

CC(C)(C)Cn1c(N)nc2ccc(-c3[nH]c(C(C)(C)C)nc3-c3ccc(F)cc3)nc21
inactive: Potency (Es-2) | Potency (HeLa) | Potency (JEG-3) | Potency (PA-1) | Potency (Tov-21-G) | Potency (Tov112D)

COc1cc(N2CCC(N3CCN(C)CC3)CC2)ccc1Nc1ncnc(Nc2ccccc2S(=O)(=O)C(C)C)n1
active: Potency (HeLa) 10 µM | Potency (OV90) 8.91 µM | Potency (PA-1) 7.94 µM | Potency (Tov-21-G) 12.6 µM
inactive: Potency (JEG-3)

Cc1cccc(Nc2nc(-c3ccncc3)cs2)c1
inactive: Potency (Es-2) | Potency (HeLa) | Potency (Tov-21-G)

CC1CCC(C(=O)N(c2cc(C#CC(C)(C)C)sc2C(=O)O)C2CCC(O)CC2)CC1 (configuration not stated)
inactive: Potency (Es-2) | Potency (HeLa) | Potency (Hek293T) | Potency (OV90) | Potency (PA-1) | Potency (Tov-21-G) | Potency (Tov112D)

CNC1CCC(N(Cc2cccc(-c3ccncc3)c2)C(=O)c2sc3c(F)ccc(F)c3c2Cl)CC1 (configuration not stated)
inactive: Potency (CASKI) | Potency (HeLa) | Potency (JEG-3) | Potency (SKOV3) | Potency (Tov112D) | activity change, negative = inhibition ([1]; HiBiT, at 45.9 µM (top of the series)) -27.3%
